# The list is not random: actives were taken first. Their share in the collection is about 12%.
# Pf growth 96h: P. falciparum growth inhibition at 96 hour, primary screen for plastid delayed-death inhibitors | AID 504834 | 320,000 tested, 6.9% active | Potency, µM (top dose mostly 28.7 µM), most hits filed as inhibitors | P. falciparum luciferase reporter growth, 96 h
#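 Plates of compound plus infected erythrocytes (2% hematocrit, 0.05% parasitemia final) incubate 96 hours, 37 C, 5% CO2. Detection reagent added; reduced luminescence from the parasites' luciferase reporter flags inhibition.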
# SARS PLP yeast: inhibitors of SARS-CoV papain-like protease in yeast | S. cerevisiae expressing SARS-CoV PLpro, growth rescue | Potency, µM (titrated, usually from 32.9 µM), most hits filed as activators | 330,000 tested, 0.19% active | AID 485353; calls by dose curve; further: nearly all actives have a fitted effect of over 55% in size
# Pf growth 48h: P. falciparum growth inhibition at 48 hours (one generation); P. falciparum luciferase growth in erythrocytes, 48 h; Potency, µM (series often up to 28.7 µM), hits mostly inhibitors; 310,000 tested, 5.9% active
#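 Luciferase-expressing parasites in RBCs, 2% Hct / 0.1% parasitemia final; RPMI 1640 + 0.5% Albumax; 37 C, 5% CO2, one generation; luminescence read-out, lower signal = inhibition.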
# Sm TGR block: S. mansoni TGR enzyme inhibition. Q962Y6. purified TGR, DTNB reduction, TNB absorbance 405 nm. Potency, µM (top dose mostly 114 µM), hits mostly inhibitors. 360,000 tested, 3% active. AID 485364; further: nearly all actives have a fitted effect of over 60% in size
#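 TGR 20 nM + NADPH 100 uM (dispensed conc.), cpd preinc 15 min RT; start with NADPH (500 uM addition) then DTNB (15 mM addition). Kinetic TNB absorbance, 405 nm filter. Four-parameter Hill fit across titration.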
# Hits are given with their value; . = inactive; ? = inconclusive; / = no result shown; [ ] = remark or other dose. Unless noted, the call rests on the fitted dose curve; in most records, active means well fitted curve in the direction sought with a large enough effect; inconclusive means small, poorly fitted or top-dose-only effect, or another doubt; inactive means no such curve, though single readings can be large; an effect the other way counts as inactive or inconclusive.
SMILES,Pf growth 96h,SARS PLP yeast,Pf growth 48h,Sm TGR block
O=C(Nc1nnc(SCC(=O)N2CCCCC2)s1)c1c(F)cccc1F,.,.,.,.
COc1ccc(CC(=O)NNC(=O)c2nn(Cc3ccccc3)c(=O)c3ccccc23)cc1OC,?,.,3.3µM,.
CCc1ccc(CN(C(=O)c2cc(=O)c3ccc(C)cc3o2)C2CCS(=O)(=O)C2)cc1 (centres undefined),/,/,/,.
Cc1ccnc(NS(=O)(=O)c2ccc(-n3cccn3)cc2)c1,10.4µM,.,.,.
O=C(Nc1cccc(Cl)c1)Nc1csc([N+](=O)[O-])c1,2.6µM,.,3.7µM,.
CC(=NCCCn1ccnc1)c1c(O)n(C)c(=O)n(C)c1=O,10µM,.,.,.
Cc1ccc(C2=Nc3ccccc3NC(C)(c3ccc(C)o3)C2)o1 (centres undefined),?,.,?,35µM
CNC[C@@H](CC1CCCCC1)NC[C@H](CC(C)C)NCCc1cccc(C(F)(F)F)c1,1.85µM,.,?,.
NS(=O)(=O)c1cccc(NC(=O)COC(=O)CNC(=O)c2ccc(-c3ccccc3)cc2)c1,.,.,.,.
CCOC(=O)c1cccc(NS(=O)(=O)c2cc3c(cc2C)NC(=O)CO3)c1,/,/,/,.
COc1ccc(NC(=O)Cn2nc(C(=O)O)c3ccccc3c2=O)cc1Cl,.,.,.,.
CC1CCN(S(=O)(=O)c2ccc(NC(=O)c3cccs3)cc2)CC1,.,.,4.7µM,.
CCOC(=O)C1(Cc2cccc(Cl)c2)CCCN(C(=O)c2ccc(C)nc2)C1 (centres undefined),14.7µM,.,.,.
CN(C)c1ccc(CNC(=O)CCn2c(=O)c3cccn3c3ccc(F)cc32)cc1,/,/,/,.
O=C(Nc1ccc(Oc2nnc(-c3ccccc3)c3ccccc23)cc1)c1ccccc1,.,.,10µM,.
Cc1nc(-c2ccccc2)sc1-c1nc(-c2ccncc2)ncc1S(=O)(=O)c1ccccc1,1.65µM,.,?,.
CC(C)(C)OC(=O)NCCCCCNC(=O)c1nc[nH]c1C(=O)N1CCN(C(=O)OC(C)(C)C)CC1,?,.,?,.
O=C(CSc1ccc2nc(-c3ccccc3)cn2n1)Nc1ccccc1,/,/,/,.
CCOc1ccc(C(=O)CCC(=O)N2CCN(c3ccc(O)cc3)CC2)cc1,/,.,/,/
O=C(COc1ccccc1)Nc1ccccc1N1CCN(c2ccccc2)CC1,2.9µM,.,?,.
CCCN(c1ccc(OCC)cc1)S(=O)(=O)c1ccc2c(c1)CCN2C(=O)CCC(=O)O,.,.,?,.
O=C(Nc1ccccc1)Nc1ccncc1,?,.,?,.
CN(C)S(=O)(=O)c1ccc(C(=O)OCC(=O)NCc2ccco2)cc1,.,.,.,35.5µM
CCCSC1=NC2(CCN(C(=O)NC3CCCCC3)CC2)N=C1c1ccc(C)cc1,/,/,/,.
Cc1cccc(Nc2c([N+](=O)[O-])cc(C(=O)N3CC(=O)Nc4ccccc43)cc2[N+](=O)[O-])c1,?,.,9.3µM,?
SMILES,Pf growth 96h,SARS PLP yeast,Pf growth 48h,Sm TGR block
Cc1ccc([N+](=O)[O-])cc1NC(=O)CN1CCCCC1,?,.,.,.
CC(=O)c1cc(-c2ccc(F)cc2)n(CCC(=O)Nc2cccnc2)c1C,.,.,9.28µM,.
O=C1NC2(C=Cc3c(ccc4ccccc34)O2)Oc2ccccc21 (centres undefined),.,.,.,.
O=C(COC(=O)COc1ccccc1[N+](=O)[O-])NCc1ccc2c(c1)OCO2,/,.,/,/
S=C(NCc1ccncc1)Nc1ccc(Br)cc1,.,.,?,28µM
COc1cc(OC)c(C2=NOC(C(=O)N3CCCc4ccccc43)C2)cc1Cl (centres undefined),8.28µM,.,/,.
CCOC(=O)c1c(C)[n+](-c2ccc(C)cc2)c(CC)c2cc(OC)c(OC)cc12,0.74µM,.,0.83µM,.
COc1cc(C(=O)NCC2CCCO2)ccc1OCc1ccccc1Cl (centres undefined),.,.,?,.
CCSc1ccc([C@@H]2[C@H]3C(=O)N(CC)C(=O)[C@H]3[C@]3(C(=O)OC)CCCCN23)cc1,4.7µM,.,4.1µM,?
CC(=Nc1ccccc1O)c1sc2ccccc2c1O,15µM,.,?,.
O=C(NCc1ccc(F)cc1)C1CCN(S(=O)(=O)c2cccc3nonc23)CC1,.,.,.,.
O=C(CCC(=O)N1CCOc2ccc(Cl)cc21)NCc1ccccc1,11.7µM,.,.,.
CC(C)(C)OC(=O)NCCCC[C@H](NC(=O)c1nc[nH]c1C(=O)N1CCN(C(=O)OC(C)(C)C)CC1)C(=O)OC(C)(C)C,8.3µM,.,?,.
COc1ccc(C(C)=O)cc1COC(=O)CCNS(=O)(=O)c1ccc(C)cc1,.,.,.,5.6µM
CCOC(=O)C1=CN(Cc2cccc(-c3ccc(F)cc3)c2)S(=O)(=O)N(C)C1C (centres undefined),/,.,/,/
CCOc1ccc(NC(=O)CN2CCCC2c2cccs2)cc1S(=O)(=O)N1CCCCC1 (centres undefined),?,.,12µM,.
Cc1ccc(Cn2nnc3c(=O)[nH]c(C4CCN(C(=O)Cc5cccs5)CC4)nc32)cc1,?,.,.,.
CCOC(=O)c1cnc2c(OC)cccc2c1N1CCN(c2ccccn2)CC1,.,.,.,.
COc1ccc(CNC(=O)c2ccc(Cn3nc(C)cc3C)o2)cc1,1.47µM,.,.,.
Cn1c(NC(=O)C[n+]2cc(-c3ccc(Cl)cc3)n3c2CCC3)cc(=O)n(C)c1=O,0.33µM,.,4.1µM,.
COc1ccc(CCC(=O)N2CCCC(Nc3ccccc3)C2)cc1OC (centres undefined),.,.,?,.
COc1cc2cc(CN(Cc3cccs3)C(=S)Nc3ccccc3)c(=O)[nH]c2cc1OC,.,.,11.7µM,.
CSc1nc(NCc2ccccc2)c2c3c(sc2n1)CN(C)CC3,?,.,13µM,.
C/C=C(\C)C(=O)NCCN1C2=NC[C@@H](Cc3ccccc3)N2C[C@H]1Cc1ccc(O)cc1,.,.,.,.
O=C(CNC(=O)c1ccccc1C(F)(F)F)N/N=C/c1cccs1,.,.,.,.
SMILES,Pf growth 96h,SARS PLP yeast,Pf growth 48h,Sm TGR block
CC(=O)Nc1ccc(C)c(NS(=O)(=O)c2cccc(C(F)(F)F)c2)c1,3.7µM,.,1.85µM,.
CCN(C(=O)COC(=O)Cc1ccc(F)cc1)c1c(N)n(Cc2ccccc2)c(=O)[nH]c1=O,.,.,.,.
Cc1ccc(SC(C)C(=O)NCCC2=CCCCC2)cc1 (centres undefined),12µM,.,.,.
Cc1c(-c2nsc(NC(=O)c3cccs3)n2)nnn1-c1ccc(F)cc1,/,/,/,.
Cn1c(C=O)c(C#Cc2ccccc2)c2ccccc21,?,.,12µM,.
Cc1nn(CC(=O)NCCCN2CCCCC2)c(=O)c2cc(-c3ccccc3)nn12,4.15µM,.,.,.
CCc1ccc(NC(=O)c2cnc(N3CCN(c4ccccn4)CC3)c3ccccc23)cc1,13.1µM,.,?,.
COc1cc(OC)cc(-c2c(C#Cc3ccsc3)c3cc(-c4cccc5[nH]cc(C=O)c45)ccc3n2C)c1,/,.,/,/
CN(C)c1ccc(C(C(=O)NCc2ccccc2)N(Cc2cccnc2)C(=O)c2snc(C(N)=O)c2N)cc1 (centres undefined),13µM,.,?,.

# Screening results (PubChem)
